Screening data (PubChem BioAssay)
This is a sample that favours compounds with a hit; in the whole collection about 1.3% have one here.
BRCA1 expr up = qHTS Assay to Identify Small Molecule Activators of BRCA1 Expression | actives 1.1% (n = 380,000) | AID 624202, 2012 | MCF7-BRCA1-FFLuc reporter, luminescence, 48 h; response scale: scaled: vehicle 0%, 10 µM genistein 100% | Potency, µM (titrated, usually from 46.1 µM), most hits filed as activators; also: nearly all actives have a fitted effect of over 80% in size
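Compounds are tested at multiple concentrations on MCF7 BRCA1-luciferase reporter cells seeded at 2000 per well; after 48 h, a single luminescence end-point is taken and curves fitted to the normalized data.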
EPAC1 antagonist = qHTS for Antagonist of cAMP-regulated guanine nucleotide exchange factor 3 (EPAC1): primary screen; EPAC1 GEF assay, Rap1b-BODIPY-GDP exchange fluorescence; actives 0.14% (n = 360,000); Potency, µM (titrated, usually from 115 µM), hits mostly inhibitors; also: nearly all actives have a fitted effect of over 50% in size
EPAC2 agonist = qHTS for Agonist of cAMP-regulated guanine nucleotide exchange factor 4 (EPAC2): primary screen; Potency, µM (titrated, usually from 154 µM), actives largely listed as activators; EPAC2 activation, biochemical qHTS; response scale: 100% = 6.5 mM cAMP response; AID 720711, 2013; Rap guanine nucleotide exchange factor 4 (Homo sapiens), Q8WZA2; actives 0.079% (n = 360,000); also: nearly all actives have a fitted effect of over 50% in size
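EPAC2 (100 nM) mixed with Rap1B loaded with BODIPY-GDP (250 nM) plus 50 uM unlabeled GDP; compounds pinned in, 5 min RT, then read every 5 min for 30 min (ex 480, em 540 nm). Normalized to cAMP control.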
EPAC2 antagonist = qHTS for Antagonist of cAMP-regulated guanine nucleotide exchange factor 2 (EPAC2): primary screen. Rap guanine nucleotide exchange factor 4 (Homo sapiens), Q8WZA2. EPAC2 GEF exchange of Rap1B-BODIPY-GDP, fluorescence. Potency, µM (highest dose often 114 µM), most hits filed as inhibitors. actives 0.18% (n = 360,000); also: nearly all actives have a fitted effect of over 45% in size
RGS4 inhibitor = Inhibitors of Regulator of G Protein Signaling (RGS) 4: qHTS; Regulator of G-protein signaling 4 (Homo sapiens), P49798; Transcreener GDP fluorescence polarization, RGS4-accelerated GTP hydrolysis; Potency, µM (titrated, usually from 114 µM), hits mostly inhibitors; actives 0.039% (n = 390,000); also: nearly all actives have a fitted effect of over 75% in size
Target sequence (P49798 whole entry, looked up): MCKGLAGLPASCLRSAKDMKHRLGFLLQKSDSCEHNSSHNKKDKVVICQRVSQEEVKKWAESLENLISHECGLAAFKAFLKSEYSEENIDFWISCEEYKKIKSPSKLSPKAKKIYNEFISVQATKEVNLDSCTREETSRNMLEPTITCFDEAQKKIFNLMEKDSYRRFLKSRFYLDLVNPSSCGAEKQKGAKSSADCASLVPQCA
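MLSMR compounds (23 nl, pin-transferred) preincubated 10 min at room temperature with a 500nM (2x) first reagent, then RGS4 at 900nM (2x) plus Transcreener GDP mix added; fluorescence polarization (620/688 nm) read before and after 90 min at 30 °C.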
EPAC1 agonist = qHTS for Agonist of cAMP-regulated guanine nucleotide exchange factor 3 (EPAC1): primary screen; Rap guanine nucleotide exchange factor 3 (Homo sapiens), O95398; EPAC1 agonist qHTS, biochemical assay; response scale: 100% = response to 6.5 mM cAMP; Potency, µM (highest dose often 154 µM), actives largely listed as activators; actives 0.073% (n = 360,000); also: nearly all actives have a fitted effect of over 60% in size
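Multi-concentration qHTS readout: loss of Rap1B-bound BODIPY-GDP fluorescence driven by 100 nM EPAC1 with excess GDP (50 uM), monitored kinetically at room temperature; agonist response expressed relative to 6.5 mM cAMP.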
A number is an active result; i = inactive; ? = inconclusive; nt = not tested or not shown; [ ] = remark or other dose. Calls follow the shape of the dose curve; as a rule, active = well fitted curve in the direction sought with a large enough effect; inconclusive = small, poorly fitted or top-dose-only effect, or another doubt; inactive = no such curve, though single readings can be large; an effect the other way counts as inactive or inconclusive.

SMILES	BRCA1 expr up	EPAC1 antagonist	EPAC2 agonist	EPAC2 antagonist	RGS4 inhibitor	EPAC1 agonist
C=CCn1nc(-c2ccccc2)cc1C(=O)OCC	i	i	i	i	i	i
Cc1cc2c(C)nc(N/N=C/c3ccc(F)cc3)nc2o1	i	40µM	i	i	i	i
CC(OC(=O)C1CSC2(C)CCC(=O)N12)C(=O)Nc1cccc(C#N)c1 (configuration not stated)	i	i	i	i	i	i
O=C(Nc1ccccc1Br)c1ccc(OC(=S)N2CCOCC2)cc1	7.94µM	i	i	i	?	i
COc1cccc(-c2cc(C(=O)N3CCCCC3C)no2)c1 (configuration not stated)	2.8µM	i	i	i	i	i
CCN1CCN(C(c2cccc(F)c2)c2c(O)cc(C)n(CCOC)c2=O)CC1 (configuration not stated)	nt	nt	nt	nt	i	nt
Nc1ccc2c(c1)C=C/C2=C\c1ccccc1	4µM	nt	nt	nt	nt	nt
CCNC(=O)COc1ccc(Br)cc1Cl	i	i	i	i	i	i
CC(=O)C[C@H]1SC[C@@H](C(C)C)N1S(=O)(=O)c1ccc(C)cc1	nt	i	i	40µM	nt	i
O=C(NOCc1ccccc1)c1ccc(Cl)cc1Cl	i	i	i	i	i	i
N#Cc1ccccc1Oc1ccc(S(=O)(=O)N2CCCCC2)cn1	10µM	i	i	i	i	i
O=C(CSc1ncccc1C(=O)O)c1cccc(C(F)(F)F)c1	15.8µM	i	i	i	i	i
CC(C)(C)c1ccc(C(=O)NC(=S)N2CCOCC2)cc1	10µM	i	i	i	i	i
CCOC(=O)c1ccc2[nH]c3c(c2c1)CCCCC3=O	3.98µM	i	i	i	i	i
O=C(COc1ccccc1Cl)NCCCNC(=O)c1ccco1	i	i	i	i	i	i
O=C(NC1=NCCS1)c1ccc(Br)s1	3.2µM	i	i	i	i	i
CC(C)c1ccc(C2CC(=O)c3cnc(NC(=O)c4ccco4)nc3C2)cc1 (configuration not stated)	10µM	i	i	?	i	i
OCc1ccc(N=Nc2ccccc2)cc1	3.2µM	i	i	i	i	i
COc1ccc(/C=N/Nc2ccc(C(=O)O)cc2)cc1Br	i	i	i	56.2µM	i	i
CSc1ccc(-c2nnc(NC(=O)c3ccc4c(c3)OCCO4)o2)cc1	nt	nt	nt	nt	i	nt
CC(=O)Nc1ccc(NC(=O)C(C)OC(=O)c2ccc3[nH]c(C)c(C)c3c2)cc1 (configuration not stated)	i	i	i	i	i	i
CCN1C(=O)C(=O)N(CC(=O)c2cc(C)n(C3CC3)c2C)C1=O	?	i	i	i	i	i
O=C(C1=C(O)C(=O)N(CCCn2ccnc2)C1c1ccccc1)c1ccco1 (configuration not stated)	i	i	i	i	i	i
CC(=O)CSc1nnc2cc(C)c3cc(C)cc(C)c3n12	nt	nt	nt	nt	i	nt
O=C(Nc1nccs1)OCc1ccccc1	14µM	i	i	i	i	i
C1CCc2nnc(C3CC3)n2CC1	i	i	i	i	i	i
C#CCOCCOCCOCCNc1nc(N2CCOCC2)nc(N2CCN(C(=O)[C@H](CCCN=C(N)N)n3cc(C(N)[C@@H](C)CC)nn3)CC2)n1 (some centres not stated)	i	i	i	i	i	i
Cc1ccc(NC(=O)Nc2ccc3c(c2)nnn3C)cc1C	2.82µM	i	i	i	i	i
O=C1C(Cl)=C(NCC2CCCO2)C(=O)N1c1cccc(Cl)c1Cl (configuration not stated)	i	i	i	i	i	i
